# An excerpt weighted towards active compounds, which were near 7.4% of everything screened.
# SMN2 splice up = qHTS Assay for Enhancers of SMN2 Splice Variant Expression | HEK293 SMN2-luciferase splicing reporter, luminescence, 30-36 h | Potency, µM (top dose mostly 46.1 µM), actives largely listed as activators | hit rate 2.8% among 210,000 | AID 1458, 2008; also: nearly all actives have a fitted effect of over 55% in size
#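 HEK293 cells carry an SMN2 […]–luciferase reporter in which exon 7 inclusion puts luciferase in frame. Cells were plated 10-12 h before compound addition, then incubated 30-36 h at 37C. ONE-Glo luminescence was read; sodium butyrate at 4.5 mM final served as control.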
# NPC1 promoter act = qHTS Assay for NPC1 Promoter Activators | hit rate 2.4% among 320,000 | Huh7 NPC1 promoter luciferase reporter, 24 h | Potency, µM (top dose mostly 9.22 µM), actives largely listed as activators; also: nearly all actives have a fitted effect of over 60% in size
#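 Huh7 cells stably carrying NPC1 promoter–luciferase, plated in Opti-MEM with 10% FBS for 2 h, were exposed to compound in DMSO for 24 h at 37 °C; luciferase reagent was added for 10 min and luminescence read.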
# Rab9 promoter act = qHTS Assay for Rab9 Promoter Activators; hit rate 2.8% among 320,000; AID 485297, 2010; Potency, µM (top dose mostly 9.22 µM), actives largely listed as activators; Huh7 Rab9 promoter-luciferase reporter, luminescence, 24 h; also: nearly all actives have a fitted effect of over 60% in size
#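 Cells were plated at 1500 per well in reduced-serum medium with 10% FBS and left 2 h. Compound in DMSO was then added for 24 h at 37 °C. Reporter signal was read by luminescence after 10 min with luciferase detection reagent.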
# FLuc modulator = qHTS profiling assay for firefly luciferase inhibitor/activator using purifed enzyme and Km concentrations of substrates (counterscreen for miR-21 project) | Luciferin 4-monooxygenase (Photinus pyralis), P08659 | Potency, µM (doses to about 57.5 µM), hits mostly inhibitors | AID 588342, 2011 | hit rate 6.9% among 360,000 | purified FLuc, Km substrates, luminescence inhibition; also: nearly all actives have a fitted effect of over 55% in size
# Target sequence (P08659 whole entry, looked up): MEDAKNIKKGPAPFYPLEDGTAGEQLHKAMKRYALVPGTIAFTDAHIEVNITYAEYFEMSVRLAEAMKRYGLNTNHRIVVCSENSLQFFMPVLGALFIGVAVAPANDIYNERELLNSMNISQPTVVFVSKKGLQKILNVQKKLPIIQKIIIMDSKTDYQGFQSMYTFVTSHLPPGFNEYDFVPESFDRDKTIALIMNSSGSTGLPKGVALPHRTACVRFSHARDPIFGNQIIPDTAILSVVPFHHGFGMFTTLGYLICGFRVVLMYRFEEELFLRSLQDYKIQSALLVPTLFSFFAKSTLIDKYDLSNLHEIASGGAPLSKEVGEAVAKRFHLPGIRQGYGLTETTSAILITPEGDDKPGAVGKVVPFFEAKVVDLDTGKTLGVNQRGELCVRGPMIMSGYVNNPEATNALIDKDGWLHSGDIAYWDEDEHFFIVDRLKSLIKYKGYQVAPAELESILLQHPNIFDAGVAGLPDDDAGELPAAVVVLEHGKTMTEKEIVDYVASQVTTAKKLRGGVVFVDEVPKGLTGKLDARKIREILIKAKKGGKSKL
#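 Purified P. pyralis luciferase, 10 nM final, with Km-level 10 uM D-luciferin and 10 uM ATP in 50 mM Tris acetate pH 7.5, 10 mM Mg acetate, 0.01% Tween-20, 0.05% BSA; 6-point qHTS titration about 60 µM downward; luminescence read.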
# ELG1 genotoxic = qHTS screen for small molecules that induce genotoxicity in human embryonic kidney (HEK293T) cells expressing luciferase-tagged ELG1; Potency, µM (top dose mostly 46 µM), most hits filed as activators; HEK293T ELG1-luciferase reporter, luminescence, 16 h; hit rate 1.3% among 330,000; also: nearly all actives have a fitted effect of over 60% in size
#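 16 hr compound incubation (37 °C, 5% CO2) of HEK293T cells carrying luciferase-tagged ELG1; luciferase then measured by ONE-Glo luminescence after 30 min at RT.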
# Numbers stand for hits; - = inactive; ? = inconclusive; . = no result shown; [ ] = another dose, or the depositor's remark. Calls follow the shape of the dose curve; as a rule, active = well fitted curve in the direction sought with a large enough effect; inconclusive = small, poorly fitted or top-dose-only effect, or another doubt; inactive = no such curve, though single readings can be large; an effect the other way counts as inactive or inconclusive.
SMILES,SMN2 splice up,NPC1 promoter act,Rab9 promoter act,FLuc modulator,ELG1 genotoxic
COc1ccc(CNC(=O)CSc2nc3ccsc3c(=O)n2Cc2ccccc2Cl)cc1,-,.,.,-,.
Cc1ccc(CNC(=O)Nc2cccs2)cc1,16µM,?,?,12µM,-
CCOC(=O)N1CCN(C(=O)c2ccc3nc(N4CCCCC4)sc3c2)CC1,-,-,-,-,-
Cc1ccc(-c2cn(-c3cccc(Cl)c3)c(S(=O)(=O)CC(=O)Nc3ccccc3F)n2)cc1,12.6µM,.,.,?,.
Cn1c(C(C#N)C(=O)Cc2cccc3ccccc23)nc2ccccc21 (stereo unspecified),-,-,-,-,-
O=C(CSc1ccccn1)Nc1ccc2ccccc2c1,.,3.5µM,2.8µM,4.8µM,?
Clc1cccc(Nc2nc(-c3ccncc3)nc3ccccc23)c1,.,-,-,-,-
COC(=O)CCC(C)C1CCC2C3CC[C@H]4CC(O)CC[C@@]4(C)C3CC(O)[C@]12C (stereo partly specified),-,.,.,.,.
Nc1ccccc1C(=O)NNC(=O)C(=O)/C=C(\O)c1ccccc1,.,-,-,13µM,-
COC(=O)C1=C(C(=O)OC)[C@@H]2N(Cc3ccccc3)c3ccccc3[C@@]23C[C@@H](C(=O)OC)N(C(=O)c2ccco2)C3=N1,-[9.22 µM],.,.,.,.
Cc1c(C2=CCN(S(=O)(=O)c3ccc(CC(C)C)cc3)CC2)c2ccccc2n1CC(=O)N1CCCC1,-,.,.,-,.
CC(C)(C)c1ccc(C2=NC(C)(C)N(CC(=O)Nc3ccc(F)c(F)c3)C2=O)cc1,-,.,.,-,.
Fc1ccccc1/C=N/Nc1ncnc2nc[nH]c12,13µM,-,-,?,21µM
CCOC(=O)C1CCN(C(=O)CCc2c(C)nc3cc(-c4ccccc4)nn3c2C)CC1,-,-,-,?,-
COc1cc(/C=N/NC(=O)c2cccs2)ccc1OCc1ccccc1,-,-,-,?,-
O=C(O)c1ccc(N/N=C/c2ccc(-c3cccc(Cl)c3)o2)cc1,.,0.45µM,0.32µM,2.7µM,?
COc1ccc(-c2nnc(SCc3ccccc3F)o2)cc1,11µM,1.3µM,1.4µM,1.5µM,1µM
COc1cccc(N2CCN(C(=O)c3ccc4nc(N5CCC(C)CC5)sc4c3)CC2)c1,-,?,?,9.53µM,?
CC(C)(C)c1ccc(C(=O)Nc2ccc(Cl)cc2)cc1,3.55µM,2.82µM,1.41µM,?,?
CCn1c(SCC(=O)N2CCC(C)CC2)nnc1-c1ccccc1O,.,.,.,-,.
CSc1nnc(-c2ccc(Cl)cc2Cl)o1,-,?,?,12µM,?
CCCc1cc(=O)oc2cc(C)cc(OCC(=O)Nc3ccccn3)c12,.,-,-,-,-
CCOC(=O)c1c(C)[nH]c(C)c1S(=O)(=O)N1CCC(C(=O)NCc2ccccc2)CC1,.,.,.,-,.
CCOc1ccc(N=C(C)c2ccccc2O)cc1,-,-,-,21.3µM,-
C#CCOC(=O)Nc1cccn(Cc2c(Cl)cccc2Cl)c1=O,-,-,-,17µM,-
SMILES,SMN2 splice up,NPC1 promoter act,Rab9 promoter act,FLuc modulator,ELG1 genotoxic
Cc1cc(Br)cc(C)c1NC(=O)c1sc2ncn(Cc3cccc(F)c3)c(=O)c2c1C,.,.,.,-,.
O=C(/C=C/c1ccc(O)cc1)c1ccc(O)cc1O,-,-,-,11µM,?
CC1=NN(c2ccc([N+](=O)[O-])cc2)C(=O)/C1=C\N(C)C,-,-,-,10.7µM,?
COc1ccc(C2CC(=O)c3sc(NC(C)=O)nc3C2)cc1 (stereo unspecified),-,-,-,26.9µM,?
CCc1ccc(NC(=O)c2ccc3nc(N)sc3c2)cc1,?,?,?,12µM,?
Clc1ccc(-c2nc3ccncc3[nH]2)cc1,11µM,?,?,11µM,?
O=C(CNC(=O)c1ccccc1F)NCCc1ccc(Cl)cc1Cl,.,-,-,-,-
O=C(Nc1ccc2c(c1)Cc1ccccc1-2)c1ccco1,11µM,0.79µM,0.4µM,2.1µM,3.3µM
COc1cccc(/C=N/Nc2snc(SC)c2C#N)c1O,-,-,-,4.8µM,-
CCOC(=O)c1ccc2ncc(-c3ccccc3)nc2c1,-,3.2µM,3.5µM,5.4µM,10µM
O=C1/C(=C/c2ccccn2)COc2ccccc21,-,-,-,8.5µM,-
Cn1nc(-c2ccc(OCC(=O)Nc3ccc(Cl)cc3)cc2)c2ccccc2c1=O,-,.,.,-,.
O=C(O)c1cc(-c2cccs2)nc2ccc(Br)cc12,.,-,-,19µM,-
O=c1[nH]c2cc(Cl)ccc2c(O)c1-c1ccc(Oc2ccccc2)cc1,-,-,-,.,.
Cc1ccc(-c2nnc(Nc3ccc4c(c3)OCO4)c3ccccc23)cc1S(=O)(=O)NCCO,-[1.84 µM],-,-,15.1µM,-
COc1ccc2c(c1)CC(C(=O)NCc1ccc(F)cc1)CO2 (stereo unspecified),.,.,.,-,.
O=S(=O)(c1ccccc1)N1CCC[C@@]2(CCN(C(c3ccccc3)c3ccccc3)C2)C1,-,.,.,.,.
N/C(=N\OC(=O)c1cccs1)c1cccc(Br)c1,-,-,-,1.1µM,?
CN1CC(=O)Nc2cc(C(=O)O)ccc21,.,.,.,-,.
O=c1[nH][nH]c(=O)c2c(NS(=O)(=O)c3ccccc3)cccc12,-,-,-,19µM,?
Cc1c(Cl)cccc1NC(=O)Cn1c(=O)cc(C)c2c(C)nn(-c3cccc(F)c3)c21,.,.,.,-,.
Oc1ccccc1-c1ccn[nH]1,.,.,.,.,-
Cc1ccc(C(=O)NC(c2ccccc2)C(Cl)Cl)cc1 (stereo unspecified),-,-,-,21.3µM,-
O=C1c2ccccc2C(=O)N1c1ccc(-c2nc3ccccc3o2)cc1,.,?,4.5µM,?,-
COCc1cc(C)n(CC(=O)Nc2ccc(NC(C)=O)cc2)c(=O)c1C#N,-,.,.,-,.
SMILES,SMN2 splice up,NPC1 promoter act,Rab9 promoter act,FLuc modulator,ELG1 genotoxic
C=CCOC(=O)N[C@H](/C(C(=O)OC)=C(\C)NCc1ccccc1)c1ccc(Br)cc1,-,.,.,.,.
Cc1cc(C)n2c(Br)c(CSc3nc4ccccc4s3)nc2n1,11.2µM,?,?,?,?
COc1ccc(-c2nc(C)c(CCNC(=O)c3cc(OC)c(OC)c(OC)c3)s2)cc1OC,.,.,.,-,.
COc1ccc(C(=O)NC(Cc2c[nH]c3ccccc23)C(=O)O)cc1 (stereo unspecified),.,-,-,19µM,-
Cc1cc(CN2CCCCC2)c(O)c(CN2CCCCC2)c1,-[9.22 µM],.,.,.,.
CC(C)N1CCc2c(sc(NC(=O)c3nc4ccccc4s3)c2C(N)=O)C1,-,-,-,17µM,-
O=C(Nc1ccc(N2CCCCCC2)cc1)c1ccccc1Cl,14.1µM,-,?,10.7µM,?
CCNc1ncc2nc(-c3cc(F)cc(F)c3)c(=O)n(-c3ccccc3)c2n1,-,.,.,.,.
O=c1c2ccccc2oc2cc(NCCCn3ccnc3)ccc12,.,1.1µM,0.71µM,2.4µM,?
